According to the supplement of paper PMC10849652:
Of roughly 7,900 targets only a part is listed; those with a hit were picked by preference. About 0.6% of all pairs of compound and target were hits. Unmarked numbers belong to inactive results.

What was measured:
Test in all cases: log2 fold change, soluble protein after heating vs DMSO (PISA); higher = thermal stabilisation; K562 cells, 10 uM, 30 min; active = over 0.2 and 3.5 SD of the protein, either way, in both replicates (recomputed)
saracatinib = compound: CN1CCN(CCOc2cc(OC3CCOCC3)c3c(Nc4c(Cl)ccc5c4OCO5)ncnc3c2)CC1 [saracatinib]
Summary of the method: (§1)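 Values are thermal stability changes relative to control samples and are taken from duplicates. They are stated as log2 fold changes. Before quantification by TMTpro 16plex LC-MS/MS with equalised channel sums, K562 cells at 2×10^6 cells/mL were treated with 10 μM compound for 30 min, heated in aliquots for 3 min across 48°C-58°C, pooled, extracted in PBS with 0.5% NP-40 at 4°C, and centrifuged at 21,000xg for 90 min to give the soluble supernatant.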

sotrastaurin = compound: CN1CCN(c2nc(C3=C(c4c[nH]c5ccccc45)C(=O)NC3=O)c3ccccc3n2)CC1 [sotrastaurin]
Summary of the method: as §1

alvocidib = compound: CN1CC[C@H](c2c(O)cc(O)c3c(=O)cc(-c4ccccc4Cl)oc23)[C@H](O)C1 [alvocidib]
Summary of the method: as §1

Tubastatin A = compound: CN1CCc2c(c3ccccc3n2Cc2ccc(C(=O)NO)cc2)C1 [Tubastatin A]
Summary of the method: as §1

defactinib = compound: CNC(=O)c1ccc(Nc2ncc(C(F)(F)F)c(NCc3nccnc3N(C)S(C)(=O)=O)n2)cc1 [defactinib]
Summary of the method: as §1

rucaparib = compound: CNCc1ccc(-c2[nH]c3cc(F)cc4c3c2CCNC4=O)cc1 [rucaparib]
Summary of the method: as §1

[1] = compound: CNc1nc(-c2ccc3c(N)n[nH]c3c2)cc(N2C[C@@H](C(=O)NC3CCCCC3)CC[C@H]2C)n1
Summary of the method: as §1

encorafenib = compound: COC(=O)N[C@@H](C)CNc1nccc(-c2cn(C(C)C)nc2-c2cc(Cl)cc(NS(C)(=O)=O)c2F)n1 [encorafenib]
Summary of the method: as §1

[2] = compound: COC(=O)[C@H](CCSC)NC(=O)C1=C(C=C(C=C1)NC[C@H](CS)N)C2=CC=CC=C2
Summary of the method: as §1

[3] = compound: CNC(=O)C1=CC=CC=C1NC2=NC(=NC=C2Cl)NC3=C(C=C(C=C3)N4CCOCC4)OC
Summary of the method: as §1

Sequence of UniProt Q6ZU80 (Q6ZU80 whole entry, looked up): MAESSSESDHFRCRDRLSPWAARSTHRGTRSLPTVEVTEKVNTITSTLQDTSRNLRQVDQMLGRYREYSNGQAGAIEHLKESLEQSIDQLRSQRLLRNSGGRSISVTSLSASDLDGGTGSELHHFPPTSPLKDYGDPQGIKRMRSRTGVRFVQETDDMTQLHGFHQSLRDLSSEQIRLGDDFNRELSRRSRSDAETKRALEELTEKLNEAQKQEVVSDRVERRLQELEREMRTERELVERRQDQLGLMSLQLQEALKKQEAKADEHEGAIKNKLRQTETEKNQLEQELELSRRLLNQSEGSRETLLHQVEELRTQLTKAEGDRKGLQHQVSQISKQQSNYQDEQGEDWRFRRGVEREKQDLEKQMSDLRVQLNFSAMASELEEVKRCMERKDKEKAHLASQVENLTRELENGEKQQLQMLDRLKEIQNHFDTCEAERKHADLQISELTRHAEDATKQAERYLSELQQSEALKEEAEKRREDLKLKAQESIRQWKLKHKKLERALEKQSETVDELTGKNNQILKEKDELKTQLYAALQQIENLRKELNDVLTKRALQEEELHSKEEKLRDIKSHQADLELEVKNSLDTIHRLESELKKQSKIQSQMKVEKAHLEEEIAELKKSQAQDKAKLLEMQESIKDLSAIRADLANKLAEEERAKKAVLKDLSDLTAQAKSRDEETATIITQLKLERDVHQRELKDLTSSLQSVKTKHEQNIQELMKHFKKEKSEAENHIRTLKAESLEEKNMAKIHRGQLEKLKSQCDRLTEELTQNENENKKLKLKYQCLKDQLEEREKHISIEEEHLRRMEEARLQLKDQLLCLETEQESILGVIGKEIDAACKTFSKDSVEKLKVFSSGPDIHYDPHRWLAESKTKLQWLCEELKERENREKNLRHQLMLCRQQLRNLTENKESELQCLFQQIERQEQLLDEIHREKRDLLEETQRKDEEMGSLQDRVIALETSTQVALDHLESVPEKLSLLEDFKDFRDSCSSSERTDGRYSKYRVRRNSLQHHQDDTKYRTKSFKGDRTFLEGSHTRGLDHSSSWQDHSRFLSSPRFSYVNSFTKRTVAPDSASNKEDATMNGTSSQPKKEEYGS
Sequence of UniProt P68400 (P68400 whole entry, looked up): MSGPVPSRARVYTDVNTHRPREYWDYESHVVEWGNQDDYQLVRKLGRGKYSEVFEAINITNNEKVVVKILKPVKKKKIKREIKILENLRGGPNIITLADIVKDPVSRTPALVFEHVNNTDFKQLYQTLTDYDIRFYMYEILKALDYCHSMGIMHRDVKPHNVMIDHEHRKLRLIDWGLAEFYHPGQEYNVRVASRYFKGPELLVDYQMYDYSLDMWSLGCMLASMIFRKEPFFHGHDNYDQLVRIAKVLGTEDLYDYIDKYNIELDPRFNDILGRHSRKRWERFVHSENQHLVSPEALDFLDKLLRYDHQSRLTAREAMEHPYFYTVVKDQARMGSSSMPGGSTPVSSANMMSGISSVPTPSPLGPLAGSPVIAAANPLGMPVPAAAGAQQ
Sequence of UniProt Q6P5X5 (Q6P5X5 whole entry, looked up): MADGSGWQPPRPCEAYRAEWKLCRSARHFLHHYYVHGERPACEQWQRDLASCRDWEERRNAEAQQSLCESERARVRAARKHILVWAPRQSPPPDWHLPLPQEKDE
Sequence of UniProt O60583 (O60583 whole entry, looked up): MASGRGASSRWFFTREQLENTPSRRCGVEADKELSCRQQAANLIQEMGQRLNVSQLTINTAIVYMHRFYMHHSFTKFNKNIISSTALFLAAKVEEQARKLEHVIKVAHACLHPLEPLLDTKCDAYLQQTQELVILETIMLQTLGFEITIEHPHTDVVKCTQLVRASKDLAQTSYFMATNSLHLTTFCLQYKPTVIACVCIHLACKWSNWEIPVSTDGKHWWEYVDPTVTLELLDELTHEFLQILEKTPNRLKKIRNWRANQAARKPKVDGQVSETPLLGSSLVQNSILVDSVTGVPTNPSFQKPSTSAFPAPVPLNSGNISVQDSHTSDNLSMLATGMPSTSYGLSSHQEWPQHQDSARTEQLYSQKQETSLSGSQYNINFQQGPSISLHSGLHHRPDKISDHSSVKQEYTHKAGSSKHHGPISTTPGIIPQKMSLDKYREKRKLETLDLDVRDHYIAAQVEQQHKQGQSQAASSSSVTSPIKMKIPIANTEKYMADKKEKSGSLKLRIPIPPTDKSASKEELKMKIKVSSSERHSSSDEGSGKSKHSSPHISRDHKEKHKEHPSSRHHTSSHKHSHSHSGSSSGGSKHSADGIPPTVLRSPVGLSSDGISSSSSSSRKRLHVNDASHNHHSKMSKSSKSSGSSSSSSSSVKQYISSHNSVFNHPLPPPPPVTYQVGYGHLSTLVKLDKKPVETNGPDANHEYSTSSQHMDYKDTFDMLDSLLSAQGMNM
Sequence of UniProt P33240 (P33240 whole entry, looked up): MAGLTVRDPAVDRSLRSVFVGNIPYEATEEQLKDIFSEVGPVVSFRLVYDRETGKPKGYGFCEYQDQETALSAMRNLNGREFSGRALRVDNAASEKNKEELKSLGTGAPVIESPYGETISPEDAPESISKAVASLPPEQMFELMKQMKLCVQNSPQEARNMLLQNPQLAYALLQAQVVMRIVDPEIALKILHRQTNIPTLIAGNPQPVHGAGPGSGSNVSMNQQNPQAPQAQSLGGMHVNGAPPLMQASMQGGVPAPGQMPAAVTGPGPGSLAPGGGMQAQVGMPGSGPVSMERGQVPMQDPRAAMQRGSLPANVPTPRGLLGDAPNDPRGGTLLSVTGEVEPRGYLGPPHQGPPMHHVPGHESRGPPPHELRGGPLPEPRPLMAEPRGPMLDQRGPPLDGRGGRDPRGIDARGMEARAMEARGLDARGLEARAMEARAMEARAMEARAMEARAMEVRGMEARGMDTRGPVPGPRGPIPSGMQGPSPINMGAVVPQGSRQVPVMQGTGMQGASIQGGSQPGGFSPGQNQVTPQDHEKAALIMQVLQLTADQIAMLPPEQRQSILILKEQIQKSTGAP
Sequence of UniProt Q9UIB8 (Q9UIB8 whole entry, looked up): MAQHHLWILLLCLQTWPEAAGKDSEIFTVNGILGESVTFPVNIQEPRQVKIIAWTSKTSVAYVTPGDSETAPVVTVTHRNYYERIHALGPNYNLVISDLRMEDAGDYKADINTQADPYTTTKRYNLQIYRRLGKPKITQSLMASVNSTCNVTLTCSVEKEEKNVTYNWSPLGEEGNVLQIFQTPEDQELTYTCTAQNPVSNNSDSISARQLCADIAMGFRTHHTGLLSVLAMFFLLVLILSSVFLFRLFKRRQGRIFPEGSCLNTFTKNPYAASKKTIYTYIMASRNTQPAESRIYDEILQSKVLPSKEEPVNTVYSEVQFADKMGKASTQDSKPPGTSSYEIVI
Sequence of UniProt Q14061 (Q14061 whole entry, looked up): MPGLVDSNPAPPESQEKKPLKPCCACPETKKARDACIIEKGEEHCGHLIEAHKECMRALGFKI
Sequence of UniProt P46527 (P46527 whole entry, looked up): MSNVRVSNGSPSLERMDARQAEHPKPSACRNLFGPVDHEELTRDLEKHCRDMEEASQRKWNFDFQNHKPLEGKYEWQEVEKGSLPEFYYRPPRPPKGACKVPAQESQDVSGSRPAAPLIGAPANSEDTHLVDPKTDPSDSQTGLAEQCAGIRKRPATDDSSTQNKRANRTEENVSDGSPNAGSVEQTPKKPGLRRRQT
Sequence of UniProt P15954 (P15954 whole entry, looked up): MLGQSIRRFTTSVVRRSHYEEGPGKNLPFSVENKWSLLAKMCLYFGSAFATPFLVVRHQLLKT
Sequence of UniProt Q14746 (Q14746 whole entry, looked up): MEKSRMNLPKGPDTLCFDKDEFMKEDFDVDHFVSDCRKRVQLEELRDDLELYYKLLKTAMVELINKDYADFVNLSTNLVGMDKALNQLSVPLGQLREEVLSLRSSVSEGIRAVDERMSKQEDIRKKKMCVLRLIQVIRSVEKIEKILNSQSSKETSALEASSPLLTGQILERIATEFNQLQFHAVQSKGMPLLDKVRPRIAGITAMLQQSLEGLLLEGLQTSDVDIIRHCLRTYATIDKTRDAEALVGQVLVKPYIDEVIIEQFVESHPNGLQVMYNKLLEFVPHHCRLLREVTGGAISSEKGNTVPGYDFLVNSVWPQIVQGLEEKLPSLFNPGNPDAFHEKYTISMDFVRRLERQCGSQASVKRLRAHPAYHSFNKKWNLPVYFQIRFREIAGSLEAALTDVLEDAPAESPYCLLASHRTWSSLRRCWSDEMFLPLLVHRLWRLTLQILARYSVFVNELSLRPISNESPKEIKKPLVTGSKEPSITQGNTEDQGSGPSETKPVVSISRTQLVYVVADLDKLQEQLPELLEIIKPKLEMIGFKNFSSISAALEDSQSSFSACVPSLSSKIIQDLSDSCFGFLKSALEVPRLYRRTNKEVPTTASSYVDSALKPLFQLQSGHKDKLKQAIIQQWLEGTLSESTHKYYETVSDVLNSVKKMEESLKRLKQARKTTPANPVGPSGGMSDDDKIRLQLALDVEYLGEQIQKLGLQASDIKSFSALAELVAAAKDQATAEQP
Sequence of UniProt Q13286 (Q13286 whole entry, looked up): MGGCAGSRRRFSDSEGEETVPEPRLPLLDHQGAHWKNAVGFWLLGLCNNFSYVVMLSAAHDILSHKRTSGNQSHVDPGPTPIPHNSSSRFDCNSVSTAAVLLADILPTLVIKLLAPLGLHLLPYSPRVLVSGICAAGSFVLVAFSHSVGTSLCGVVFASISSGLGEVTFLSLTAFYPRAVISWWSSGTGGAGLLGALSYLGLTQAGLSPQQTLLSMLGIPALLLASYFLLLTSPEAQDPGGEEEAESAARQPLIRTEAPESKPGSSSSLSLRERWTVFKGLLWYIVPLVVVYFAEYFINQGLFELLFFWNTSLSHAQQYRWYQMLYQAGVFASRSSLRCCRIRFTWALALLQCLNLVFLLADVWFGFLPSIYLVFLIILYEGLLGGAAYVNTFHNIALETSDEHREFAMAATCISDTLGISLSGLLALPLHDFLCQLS
Sequence of UniProt Q86X83 (Q86X83 whole entry, looked up): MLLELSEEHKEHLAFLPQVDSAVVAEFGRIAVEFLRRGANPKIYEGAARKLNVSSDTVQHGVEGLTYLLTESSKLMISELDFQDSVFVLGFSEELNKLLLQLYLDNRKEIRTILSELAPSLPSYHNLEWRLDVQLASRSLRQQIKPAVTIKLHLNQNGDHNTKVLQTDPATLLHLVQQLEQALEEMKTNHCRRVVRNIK

Target	log2 fold change (saracatinib)	log2 fold change (sotrastaurin)	log2 fold change (alvocidib)	log2 fold change (Tubastatin A)	log2 fold change (defactinib)	log2 fold change (rucaparib)	log2 fold change [1]	log2 fold change (encorafenib)	log2 fold change [2]	log2 fold change [3]
CEP128 (UniProt Q6ZU80)	-0.092	-0.022	0.033	0.024	0.027	-0.306	-0.22	0.061	0.044	
CSNK1A1 (UniProt P48729)	-0.028	0.011	0.146	0.115	0.058	0.128	0.042	0.037	-0.016	
CRK (UniProt P46108)	-0.768 (active)	0	-0.032	0.092	-0.056	-0.025	-0.006	0.021	-0.024	-0.003
CASP10 isoform 4 (UniProt Q92851)	0.034	-0.138	-0.116	0.127	0.028	0.111	0.04	0.164	-0.039	
CD84 (UniProt Q9UIB8)	-0.012	-0.144	-0.111	-0.039			0.56 (active)			-0.119
CDK16 isoform 2 (UniProt Q00536)	-0.014	0.246		0.014	0.236	0.278	-0.102	0.016	-0.146	0.027
CSNK2A1 (UniProt P68400)	0.016	0.059	-0.082	-0.019	-0.113	-0.079	-0.045	-0.038	-0.034	0.263 (active)
CENPE (UniProt Q02224)	0.318	-0.19	-0.385	0.091	-0.056		0.399		0.198	-0.277
COG2 (UniProt Q14746)	0.001	-0.32	0.137	-0.08		-0.272	-0.085	0.007		-0.135
COMMD2 (UniProt Q86X83)	-0.17	0.043	-0.078	0.179	-0.088	0.034	0.039	-0.005	0.012	0.411 (active)
COX17 (UniProt Q14061)	-0.092	-0.023	-0.101	-0.113	-0.072		0.023		0.147	-0.008
CCNC (UniProt P24863)	0.057	-0.057	0.6 (active)		-0.047		-0.028		0.001	0.008
COX7C (UniProt P15954)	0.026	0.028		0.03	0.031	0.011	-0.054	-0.06	0.047	0.007
CASP9 (UniProt P55211)	-0.206	-0.25	-0.136	0.098	-0.165	0.161	-0.051	0.012	-0.035	
CHAF1A (UniProt Q13111)	0.008	0.004	0.041			0.198	-0.125	0.094		0.133
CAVIN1 (UniProt Q6NZI2)	-0.065	-0.053	0.101	0.159	0.226	0.098	0.119	0.122	0.034	-0.015
CLN3 (UniProt Q13286)	0.046		0.107	0.065	-0.039	0.082	-0.097	-0.053	0.149	0.004
C22orf39 (UniProt Q6P5X5)	0.076	-0.028	0.013	-0.013			0.056			0.129
CSTF2 (UniProt P33240)	-0.02	0.105	0.045	-0.064	0.023	0.034	-0.092	-0.08	-0.028	-0.023
CHPT1 (UniProt Q8WUD6)	-0.066	-0.016	-0.118	-0.08		-0.069	0.034	0.103		
CPSF7 isoform 3 (UniProt Q8N684)	0.006	0.026	-0.018	0.032	0.014	0.033	-0.014	-0.014	-0.044	-0.071

Target	log2 fold change (saracatinib)	log2 fold change (sotrastaurin)	log2 fold change (alvocidib)	log2 fold change (Tubastatin A)	log2 fold change (defactinib)	log2 fold change (rucaparib)	log2 fold change [1]	log2 fold change (encorafenib)	log2 fold change [2]	log2 fold change [3]
CLN5 (UniProt O75503)	-0.283	-0.008	0.01	0.079			-0.715			0.032
CDKN1B (UniProt P46527)	0.29	0.129	0.256		0.163		-0.298		0.028	-0.247
CDK17 isoform 2 (UniProt Q00537)	0.008	-0.036	0.602 (active)		0.11	0.494	0.06	-0.027	0.014	-0.017
CCNT2 (UniProt O60583)	-0.016	-0.372		0.157		-0.112	0.04	0.119		
CCDC167 (UniProt Q9P0B6)	-0.05	-0.018	0.061	-0.063		0.021	0.104	-0.037		-0.006
CRTC1 isoform 2 (UniProt Q6UUV9)	-0.026	0.011		-0.009	-0.021		-0.062		0.009	-0.101
CASK (UniProt O14936)	-0.068						-0.009			-0.064
CHST10 (UniProt O43529)		-0.01	-0.106	-0.037						0.035
CLCN5 isoform 2 (UniProt P51795)	-0.001		-0.032	-0.006	-0.033	0.097	-0.116	0.075	-0.025	0.009
CRTC3 (UniProt Q6UUV7)		0.044	-0.051	-0.109	0.025				-0.06	
CASP7 isoform 3 (UniProt P55210)	0.185					-0.013	0.254	0.014		0.151
CFAP58 (UniProt Q5T655)						-1.21 (active)		0.265		
CDCA2 (UniProt Q69YH5)		-0.148	0.008	0.217	-0.063	0.011		0.318	-0.03	-0.152
CARD9 (UniProt Q9H257)										0.388
CKS2 (UniProt P33552)	-0.044			0.031		0.025	-0.101	0.078		
CNOT4 isoform 9 (UniProt O95628)	0.077		0	-0.027	-0.129	-0.057	-0.021	-0.05	0.038	0.187
CRTC2 (UniProt Q53ET0)		-0.09		-0.031	-0.218	0.053		-0.026	-0.103	-0.269
CCNL1 (UniProt Q9UK58)										-0.179
C5orf30 (UniProt Q96GV9)				0.502						
CCDC57 (UniProt Q2TAC2)		0.059	-0.055	0.026	0.02	-0.15		0.041	0.007	0.04
